Experimental data taken from PubChem BioAssay AID493200 (National Center for Advancing Translational Sciences (NCATS), 2011).
Records with an inconclusive call do not appear. Calls of active or inactive are those of the source. Calls follow the shape of the dose curve; as a rule, active = well fitted activation curve with a large enough effect; inconclusive = small, poorly fitted or top-dose-only effect; inactive = no such curve, though single readings can be large or run the other way.

Assay: qHTS Assay for Rab9 Promoter Activators: Initial hit validation from the primary screen
Conditions: Huh7 Rab9 promoter luciferase reporter, 24 h; series mostly up to 46.1 µM
Method in brief: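 Huh7 cells stably carrying a Rab9 promoter–luciferase construct, plated in reduced-serum medium with 10% FBS, rested 2 h, then exposed to compounds in DMSO for 24 h at 37C. Luminescence read 10 min after adding Amplite luciferase reagent.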
Potency is read from the fitted curve at half-maximal effect.

Potency, active:
O=C(CCS(=O)(=O)c1ccccc1)Nc1ccc(-c2nc3ccccc3s2)cc1 223 nM
CCC(=O)NC(=S)Nc1ccc(N2CCOCC2)cc1 39700 nM
Nc1ccc(C(=O)Nc2ccccc2N)cc1 15800 nM
O=C(CSc1nnc(-c2ccccn2)o1)Nc1ccccc1F 1120 nM
CC(=O)Nc1ccc(-c2csc(Nc3ncccn3)n2)cc1 353 nM
COC(=O)c1ccc(NC(=O)c2ccc3nc(C)sc3c2)cc1 560 nM
Cc1ccc(NC(=O)NC(=O)c2ccccc2)cc1F 445 nM
CCc1cc(C(=O)Nc2ccccc2)cs1 2810 nM
N#CC/C(N)=N/NC(=O)CCCNc1ncc(C(F)(F)F)cc1Cl 19900 nM
Cc1nc2sc(C(=O)OC(C)C)c(N)c2c(C)c1C 15800 nM
Cc1cc(C)c2c(N)c(C(=O)Nc3ccc([N+](=O)[O-])cc3)sc2n1 499 nM
O=C(CSc1nnc(-c2ccccc2)o1)Nc1ccccc1F 112 nM

Potency, inactive:
COc1ccc2oc(=O)c(C(=O)NC(C)c3ccccc3)cc2c1 (centres undefined)
O=C(C[N+]1(CC#Cc2ccccc2)CCCCC1)c1ccccc1
Nc1ccccc1C(=O)N/N=C1/C2CN3CCN(C2)CC1(Cc1ccccc1)C3
CCCCn1c(CCNC(=O)c2cccs2)nc2ccccc21
CCCNC(=O)C1CCN(S(=O)(=O)c2ccc3[nH]c(=O)ccc3c2)CC1
O=CN1CCN(C(=O)c2ccccc2Cl)CC1
COCCNC(=O)C1CCC(CNS(=O)(=O)c2ccc(F)cc2)CC1 (centres undefined)
COCCNC(=O)CN1C(=O)NC(c2ccccc2)(c2ccccc2)C1=O
O=C(CCCC(=O)N(CC(=O)NC1CCCCC1)c1cccc(F)c1)Nc1ccccn1
Cc1c(C(O)CN2CCN(Cc3ccc4c(c3)OCO4)CC2)c2ccccc2n1C (centres undefined)
C=CCOC(=O)N1CCN(c2cccc(C(F)(F)F)c2)CC1
COc1ccc(OC)c(S(=O)(=O)N2CCN3CCCC3C2)c1 (centres undefined)
COc1ccc(NC(=O)CCCN2C(=O)C(c3ccccc3)Oc3cccnc32)cc1OC (centres undefined)
CCN(CC)S(=O)(=O)c1ccc(NCc2ccccn2)nc1
CN(C)C(=O)[C@H]1C[C@H]1[C@@H](O)[C@H](CO)NC(=O)[C@H](COCc1ccccc1)NC(=O)OC(C)(C)C
CC1CC(C)CN(CC(=O)N2CCOCC2)C1 (centres undefined)
COC(=O)c1sccc1NC(=S)OC
O=C(NCCSCc1c(F)cccc1Cl)c1ccc(CN2CCOCC2)cc1
CCOc1ccc(CNC(=O)C2CCCN(S(C)(=O)=O)C2)cc1OC (centres undefined)
COc1ccccc1NC(=S)NCc1ccc(Cl)cc1
NC(=O)C(=O)NN=C1C2CC3CC(C2)CC1C3
COCCn1c(SCc2ccc(C(=O)OC)o2)nc2cc(Cl)ccc2c1=O
